Only some compounds are listed: those with a hit (about 4.6% of all), similar ones and a draw of the others.
ADAM17 inh: ADAM17 inhibition, QFRET primary screen. inhibition, % at 6.95 µM. recombinant ADAM17, EDANS/DABCYL FRET peptide cleavage. P78536. 370,000 tested, 0.83% active;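 active = inhibition above the mean of compounds lying between control limits plus 3 SD, set per campaign, cut at about 8.5% in these data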;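 also: 0% = DMSO-only wells as the low control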
ADAM10 inh: ADAM10 inhibition, QFRET primary screen; recombinant ADAM10, EDANS/DABCYL FRET peptide cleavage, 3 h; inhibition, % at 7 µM; 370,000 tested, 0.62% active;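 active = inhibition above a per-campaign cutoff equal to the mean of compounds falling between control-based bounds plus 3 SD, cut at about 20% in these data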;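 also: 0% = DMSO wells while the 100% control is not disclosed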
NR3A LBD binder: modulators (binders) of human NR3A ligand-binding domain | NR3A LBD differential scanning fluorimetry, Tm shift; 0% = protein alone, 100% = glycine-bound protein | Tm shift relative to glycine control, % at 25 µM | 340,000 tested, 2.5% active | AID 1259313;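 active = melting temperature shift of at least 10% of the positive control shift, at one fixed dose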
proKLK7 act: proKLK7 (human) activation, primary screen; P49862; purified proKLK7, EDANS-DABCYL substrate fluorescence; 100% is mature enzyme control, 0% vehicle; activation, % at 7 µM; 370,000 tested, 0.9% active; AID 652039;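 active = activation above the mean of all tested compounds plus 3 SD, computed per campaign excluding outliers beyond control limits, cut at about 13% in these data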
Target sequence (P49862 whole entry, looked up): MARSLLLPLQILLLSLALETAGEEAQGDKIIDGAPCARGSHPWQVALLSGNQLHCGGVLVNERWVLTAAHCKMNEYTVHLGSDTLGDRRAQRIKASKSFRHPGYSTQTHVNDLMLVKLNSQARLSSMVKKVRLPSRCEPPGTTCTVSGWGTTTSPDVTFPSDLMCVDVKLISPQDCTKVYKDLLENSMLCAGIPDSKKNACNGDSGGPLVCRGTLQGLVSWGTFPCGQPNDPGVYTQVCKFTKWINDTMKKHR
FAS TE block: blocks the thioesterase domain of human fatty acid synthase | P49327 | recombinant FAS-TE, OMFH fluorogenic substrate, fluorescence endpoint | inhibition, % at 15 µM | 360,000 tested, 0.67% active;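 active = compounds whose normalised, plate-corrected inhibition of enzyme fluorescence in the single-dose primary screen is 50% or more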;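 also: 0% = DMSO with enzyme and 100% = substrate without enzyme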
* hit, by the source's call.

Results for CCOc1cc(/C=N/NC(=O)N/N=C/c2ccc(O)c(OCC)c2)ccc1O ?
ADAM17 inh: -2; ADAM10 inh: 8; NR3A LBD binder: 4; proKLK7 act: 0

What do the screens show for `O=C(N/N=C/c1cc(Br)cc(Cl)c1O)c1ccc2c(c1)OCO2`?
ADAM17 inh: 0; ADAM10 inh: -3; NR3A LBD binder: 11*; proKLK7 act: -1; FAS TE block: 24

Results for COc1ccc(-c2nc(N/N=C(\C)c3ccc(O)cc3)c3ccccc3n2)cc1 ?
ADAM17 inh: -5; ADAM10 inh: -8; NR3A LBD binder: 13*; proKLK7 act: -1; FAS TE block: 22

Results for Nc1nc(N)c(N=Nc2ccc(Cl)cc2)c(=O)[nH]1 ?
ADAM17 inh: -2; ADAM10 inh: 7; NR3A LBD binder: 1; proKLK7 act: 0; FAS TE block: -7

Results for Cc1cc2occ(CC(=O)N(C)CC(=O)Nc3c(C)cccc3C)c2cc1C ?
ADAM17 inh: -2; ADAM10 inh: -1; NR3A LBD binder: -1; proKLK7 act: 0; FAS TE block: 0

Results for COc1ccc(NC(=O)c2[nH]c(C)c(C(C)=O)c2C)cc1S(=O)(=O)Nc1ccc(Br)cc1 ?
ADAM17 inh: -2; ADAM10 inh: 8; NR3A LBD binder: 11*; proKLK7 act: 1; FAS TE block: 10

Results for O=C(Nc1ccc(Cl)c(Cl)c1)Nc1ccc(N2CCCC2)c(S(=O)(=O)Nc2ccccc2Cl)c1 ?
ADAM17 inh: -6; ADAM10 inh: 2; NR3A LBD binder: 30*; proKLK7 act: -1; FAS TE block: 28

What do the screens show for `CN(C(=O)NC1CCCCC1)[C@H]1C[C@H]2c3[nH]c4ccccc4c3CCN2C(=O)[C@H]1CO`?
ADAM17 inh: -274; ADAM10 inh: inactive; proKLK7 act: -26; FAS TE block: -9

How did CCC(=O)Nc1cccc(NC(=S)NC(=O)c2ccccc2Cl)c1 do in these assays?
ADAM17 inh: -1; ADAM10 inh: -10; NR3A LBD binder: 17*; proKLK7 act: 0; FAS TE block: 1

What do the screens show for `CC1CCC2(CC1)NC(=O)N(CC(=O)Nc1ccc3[nH]c(=O)[nH]c3c1)C2=O` (stereo unspecified)?
ADAM17 inh: 0; ADAM10 inh: -23; NR3A LBD binder: 19*; proKLK7 act: 0; FAS TE block: -9

How did CCOc1ccccc1N1CCN(S(=O)(=O)c2cc(C)ccc2OC)CC1 do in these assays?
ADAM17 inh: 1; ADAM10 inh: 3; NR3A LBD binder: 37*; proKLK7 act: 0; FAS TE block: 14

Results for CC(=O)c1cc2c(cc1NC(=O)CN1Cc3ccccc3C1=O)OCO2 ?
ADAM17 inh: -2; ADAM10 inh: -17; NR3A LBD binder: 12*; proKLK7 act: 0; FAS TE block: -3

Results for Cc1ccc(-n2nc3ccc(N)cc3n2)cc1 ?
ADAM17 inh: -124; ADAM10 inh: -423; NR3A LBD binder: -5; proKLK7 act: 35*; FAS TE block: -1

What do the screens show for `CCOc1ccc(-n2c(SCc3nc4ccccc4[nH]3)nnc2-c2cccc(Cl)c2)cc1`?
ADAM17 inh: 1; ADAM10 inh: 0; proKLK7 act: -1

What do the screens show for `CS(=O)(=O)N(CC(=O)Nc1ccc(CC#N)cc1)c1ccc(C23CC4CC(CC(C4)C2)C3)cc1`?
ADAM17 inh: -4; ADAM10 inh: -3; NR3A LBD binder: 26*; proKLK7 act: 0; FAS TE block: 41

How did CCOP(=O)(c1ccc(N(C)C)cc1)C(O)c1ccccc1 (stereo unspecified) do in these assays?
ADAM17 inh: 0; ADAM10 inh: 2; NR3A LBD binder: 0; proKLK7 act: 0; FAS TE block: -10

How did COc1ccc(CCNC(=O)c2cnn(-c3ccccc3)c2N)cc1OC do in these assays?
ADAM17 inh: -1; ADAM10 inh: 2; proKLK7 act: 0

Results for O=C1Nc2ccccc2C12Nc1ccccc1-c1nc3ccccc3n12 (stereo unspecified) ?
ADAM17 inh: -10; ADAM10 inh: -24; NR3A LBD binder: -4; proKLK7 act: 0; FAS TE block: -1

Results for COc1cc(/C=C2/SC(=Nc3ccc(O)cc3)NC2=O)cc(OC)c1O ?
ADAM17 inh: 2; ADAM10 inh: 1; NR3A LBD binder: 11*; proKLK7 act: 0; FAS TE block: 2

What do the screens show for `COC(=O)[C@]12C[C@H](CC(=O)NCc3ccccc3)C(=O)N(CCC3=CCCCC3)C1=C[C@H](C1CCCC1)O[C@@H]2C`?
ADAM17 inh: 4; ADAM10 inh: 9; proKLK7 act: 1

Results for c1ccc(CNc2nc(-c3cccs3)nc3ccccc23)cc1 ?
ADAM17 inh: -1; ADAM10 inh: -4; NR3A LBD binder: 24*; proKLK7 act: 0; FAS TE block: 44

What do the screens show for `CCOC(=O)[C@@]12CCCC3=C1N(CCC3)C(=O)[C@H]2CC(=O)N1CCSCC1`?
ADAM17 inh: -3; ADAM10 inh: -8; proKLK7 act: 0

Results for COc1cccc(/C=C/C(=O)Nc2ccc3c(c2)OCCO3)c1OC ?
ADAM17 inh: 2; ADAM10 inh: -1; NR3A LBD binder: 20*; proKLK7 act: 0; FAS TE block: 13

How did Cc1ccc(C)c(OCCC(=O)Nc2cccc(S(=O)(=O)NC3=NCCCCC3)c2)c1 do in these assays?
ADAM17 inh: 0; ADAM10 inh: 2; NR3A LBD binder: 1; proKLK7 act: 0; FAS TE block: -1

Results for CC(C)(C)C(=O)NNc1nc(-c2ccccc2)c2cc(Br)ccc2n1 ?
ADAM17 inh: 0; ADAM10 inh: 1; NR3A LBD binder: -2; proKLK7 act: 0; FAS TE block: 3

How did CC(C)(C)c1ccc(C#C[C@@H]2C=C[C@H](O)[C@@H](COC(=O)Nc3ccccc3)O2)cc1 do in these assays?
ADAM17 inh: 4; ADAM10 inh: 8; proKLK7 act: 1

What do the screens show for `O=C(NCc1cccc2[nH]ccc12)C1CCC(=O)N(CCc2ccc(Cl)cc2)C1` (stereo unspecified)?
ADAM17 inh: -3; ADAM10 inh: -12; NR3A LBD binder: 11*; proKLK7 act: 0; FAS TE block: -2

Results for O=C(C1CCCO1)N1N=C(c2ccc(Br)cc2)CC1c1ccco1 (stereo unspecified) ?
ADAM17 inh: -1; ADAM10 inh: 0; NR3A LBD binder: 16*; proKLK7 act: 0; FAS TE block: 19

What do the screens show for `Cc1cc2oc(=O)cc(CN3CCC(C)CC3)c2cc1Cl`?
ADAM17 inh: -3; ADAM10 inh: 7; NR3A LBD binder: 3; proKLK7 act: 0; FAS TE block: 28

What do the screens show for `COC(=O)C1CN(CCO)CCS(=O)(=O)N1Cc1cn(Cc2cccc(Cl)c2)nn1` (stereo unspecified)?
ADAM17 inh: -4; ADAM10 inh: -1; proKLK7 act: 1

How did N#CCC(=N)N1CCN(c2cccc(Cl)c2)CC1 do in these assays?
ADAM17 inh: -1; ADAM10 inh: 3; NR3A LBD binder: 12*; proKLK7 act: 0; FAS TE block: -6

Screening results from PubChem.
